The source of these data is PubChem BioAssay AID463173 (ICCB-Longwood Screening Facility, Harvard Medical School, 2010).

The whole screen tested about 52,000 compounds, of which about 4,300 (8.3%) were called active. What follows is part of a selection rich in actives, with near analogues and random picks from the rest. A number with no mark means an inactive call. No stated cut-off is given here; in the data, active means survival mostly below about 52% (no sharp cut-off); inactive means mostly above about 56%.

The test system of the assay is DeltatarO mutant. Description: growth inhibition of S. aureus wild type versus tarO mutant, primary screen, teichoic acid synthesis inhibitors, RN4220, OD600 (AID 463173). The note with it: OD600, 18 h, stronger effect = lower value, screened at 18.75 µg/mL (by protocol).
On to `CCOc1ccccc1NC(=O)CSc1ncc2c(n1)-c1ccccc1N(CC)S2(=O)=O`, for which the survival was 92%.
The same measure for `CCCCn1c(=NC(=O)c2cc3ccccc3o2)c(C(=O)OCC)cc2c(=O)n3ccccc3nc21`: 107%; for `COc1ccc(-c2nc(C(=O)Nc3cccc(C(C)=O)c3)nn2-c2ccc(Cl)cc2)cc1`: 99%; for `COc1ccccc1NC(=O)CSc1nc(-c2ccccc2F)nc2cc(=O)[nH]n12`: 71%.
As for `CC(=O)c1cccc(NC(=O)CSc2nc3c(=O)n(C)c(=O)n(C)c3n2C)c1`, the figure is 79%.
The same measure for `CCOC(=O)c1ccc(N2C(=O)c3n[nH]c(-c4cccs4)c3C2c2ccc(CC)cc2)cc1` (stereo not drawn): 99%; for `O=C(C1CCC(Cn2c(=O)c3sccc3n(Cc3ccccc3)c2=O)CC1)N1CCCCC1` (stereo not drawn): 78%.
Regarding `O=C(COc1ccccc1)Nc1nnc(S(=O)(=O)N2CCCCCC2)s1`, the survival was 79%.
The same measure for `Cc1ccc(-c2cc3c(n2-c2ccc(C)cc2)CC(C)(C)CC3=O)cc1`: 74%.
As for `N#Cc1c[nH]n2c(=O)cc(Cc3ccccc3)nc12`, the figure is 68%; as for `CC1CCN(c2ncnc3c2nnn3C)CC1`, 92%.
Consider `COc1ccc(-c2cc(C(F)F)n3ncc(C(=O)Nc4cc(C)on4)c3n2)cc1`, for which the survival is 85%.
The same measure for `O=C(Nc1nc2n(n1)C(c1ccccc1)C=C(c1ccc(Cl)cc1)N2)c1ccco1` (stereo not drawn): 42%; for `CCc1ccc(NC(=O)CN2C(=O)C(c3ccc(F)cc3)=NC2(C)C)cc1`: 81%; for `O=C(O)c1cc(N2C(=O)C3CC=CCC3C2=O)ccc1NCc1cccnc1` (stereo not drawn): 90%.
Take `CN(C)N=Nc1ccc(S(N)(=O)=O)cc1`: the survival is 92%.
The same measure for `COc1ccc(S(=O)(=O)NCCc2csc3nc(-c4ccccc4)nn23)cc1OC`: 72%.
As for `COc1cc(NC(=O)CC(C)S(=O)(=O)c2ccc3c(c2)CCN3C(C)=O)cc(OC)c1OC` (stereo not drawn), the figure is 92%; as for `Cc1cccc(C)c1NC(=O)CN1C(=O)c2ccccc2Sc2ncccc21`, 88%.
As for `CCN(CC)c1ccc(NC(=O)Cn2cc3c(n2)CCCC3)c(C)c1`, the figure is 121%.
Consider `COc1ccc(Cl)cc1C(=O)CSc1nnnn1C1CCCCC1`, for which the survival is 93%.
The same measure for `Cc1c(-c2nc(-c3ccccc3F)no2)nnn1-c1cc(F)ccc1F`: 84%; for `COc1ccc(C)cc1NC(=O)C1COc2ccccc2C1` (stereo not drawn): 83%.
Consider `C=C(C)Cn1c(SCC(=O)c2ccccc2)nc2sc3c(c2c1=O)CCCC3`, for which the survival was 69%.
The same measure for `O=C(NCc1ccccc1Br)c1ccc2c(c1)nc1n2CCOC1`: -1% (active).
The same measure for `COc1ccccc1NC(=O)c1c(C)cc(C)nc1SCC(=O)c1ccc(Cl)cc1`: 93%.
Turning to `CCOc1ccc(C(c2c(O)cc(C)n(Cc3ccco3)c2=O)N2CCN(c3ccccc3)CC2)cc1` (stereo not drawn), the survival was 75%.
The same measure for `CCc1ccc(OCC(=O)NCc2nc(-c3cccc(C)c3)no2)c(Br)c1`: 94%.
As for `CCS(=O)(=O)N1CCN(S(=O)(=O)c2ccc(Cl)cc2)CC1`, the figure is 88%.
As for `Cc1cccc(C)c1NC(=O)c1nc(S(C)(=O)=O)ncc1N(Cc1ccc(C(C)(C)C)cc1)Cc1ccco1`, the survival is 49%.
As for `Cc1cc(C)nc(NCC(C)c2ccccc2)n1` (stereo not drawn), the figure is 81%; as for `O=C(NC1CC(=O)N(c2ccccc2)C1)c1ccc(S(=O)(=O)N2CCCC2)cc1` (stereo not drawn), 128%; as for `COc1ccc(OCc2nnc(SCC(=O)NCc3ccco3)o2)cc1`, 85%.
As for `COc1ccc(NC(=O)c2sc3nc4c(cc3c2N)CCCCCC4)c(OC)c1`, the figure is 62%; as for `Cc1ccc(COc2ccc3oc(-c4ccccc4)c(C(=O)O)c3c2)cc1`, 34% (active); as for `CC(C)Cn1c(=O)c2ccccc2n2c(CCC(=O)N3CCN(c4ccccc4F)CC3)nnc12`, 92%.
As for `O=C(CN1C(=O)CCn2nc(-c3ccccc3)cc21)NCc1ccc(Cl)cc1`, the figure is 0% (active).
With `CCCN1CC=C2C(C#N)=C(N)C(C#N)(C#N)C(c3ccc(F)cc3F)C2C1` (stereo not drawn), the survival is 77%.
The same measure for `CCOC(=O)C1CCCN(C(=O)Cn2ncc3c(C)n(Cc4ccc(Cl)cc4)c(C)c3c2=O)C1` (stereo not drawn): 59%; for `CCOc1ccccc1N(CC)C(=O)c1cc2c(=O)n(CC)c3ccccc3c2s1`: 121%; for `CCS(=O)(=O)N1CCc2cc(C(=O)Nc3cc(Cl)ccc3C)ccc21`: 72%.
The same measure for `CCOC(=O)c1cnc2cc(-c3ccc(C)cc3)nn2c1C`: 74%; for `Cc1cccc(-c2noc(CCCC(=O)NCc3ccco3)n2)c1`: 42% (active).
The same measure for `COCCc1nn2c(=O)cc(COC(=O)c3ccccc3C)nc2s1`: -5% (active).
For `Cc1ccc(OC(=O)c2cc(-c3ccc4c(c3)OCCO4)on2)c(C)c1`, the survival was -2% (active).
Take `COC(=O)CSc1nc2sc3c(c2c(=O)n1-c1ccccc1C)CC(C)(C)OC3`: the survival is 73%.
As for `Cc1ccc(NC(=O)C2CCCN(S(=O)(=O)c3cccc4cccnc34)C2)c(C)c1` (stereo not drawn), the figure is 78%; as for `O=C(CN(C(=O)Cn1nnc(-c2ccc(F)cc2)n1)c1ccccc1C(F)(F)F)NCc1ccco1`, 98%.
As for `COc1ccc(NC(=O)c2ccco2)cc1NC(=O)COc1ccc(Cl)cc1C`, the figure is 57%; as for `COc1cc(C(=O)Nc2c(C(=O)Nc3ccccc3F)oc3ccccc23)cc(OC)c1OC`, 52%.
The same measure for `Cc1ccc2c(CN3CCN(C(=O)c4ccc(F)cc4)CC3)cc(=O)oc2c1`: 33% (active).
For `CCOC(=O)c1ccc(NS(=O)(=O)c2ccc3c(c2)CCN3C(=O)CC)cc1`, the survival was 79%.
As to `CCOc1ccc(-c2nonc2NC(=O)c2ccco2)cc1`, the survival is 79%.
As for `Cc1cc(C)cc(NS(=O)(=O)c2ccc(-n3cccn3)cc2)c1`, the figure is 75%.
The same measure for `CC(C)Oc1ccc(CNC(=O)CCn2c(=O)c3cccn3c3ccc(F)cc32)cc1`: 48%; for `COc1cccc(CNC(=O)CSc2nc(=O)[nH]c3c2CCC3)c1`: 80%; for `Cc1nn2c(=O)cc(COc3ccc(/C=C(\C#N)C(=O)Nc4ccc(F)cc4)cc3)nc2s1`: 58%.
On to `COCCCN1C(=O)c2ccccc2CC1(C)C(=O)NC1CCCCC1` (stereo not drawn), for which the survival is 97%.
`O=C1c2[nH]nc(-c3ccccc3O)c2C(c2ccc(Cl)cc2)N1CCc1ccccc1` (stereo not drawn): the survival was 4% (active).
As for `COc1cccc(/C=C2/SC(=O)N(C)C2=O)c1O`, the figure is 83%; as for `CCC1CCCCN1CCCNC(=O)c1[nH]c2ccccc2c1Sc1ccc(Cl)cc1` (stereo not drawn), -1% (active); as for `Cc1ccc2oc(-c3cc(NC(=O)c4cccs4)cc(C)c3O)nc2c1`, 138%.
As for `Cn1cc(S(=O)(=O)c2cccc(Cl)c2)c(=O)c2cc(F)c(N3CCN(c4ccc(F)cc4)CC3)cc21`, the figure is 70%; as for `CCOc1ccc(C(=O)Nc2ccc(C(=O)OCc3cc(=O)n4c(C)csc4n3)cc2)cc1`, 88%.
The same measure for `COc1ccc(CNC(=O)CSCc2nc(-c3ccccc3F)oc2C)cc1`: 67%; for `COc1cc(C(=O)NCc2nc(-c3ccc(Cl)cc3)no2)cc(OC)c1OC`: 59%.
On to `Cc1ccc(NC(=O)c2ccc(NC(=O)N3CCSc4ncccc43)cc2)c(Cl)c1`, for which the survival was 64%.
Turning to `Cc1nc2nc(NC(=O)C(C)C)[nH]n2c(=O)c1Cc1ccccc1`, the survival was 98%.
As for `Cc1ccc(Cl)cc1-n1c(SCC(=O)NCc2ccccc2)nc2n[nH]c(C)c2c1=N`, the figure is 81%; as for `CCOc1ccc(CNC(=O)Cn2cc3c(n2)-c2c(oc(C(=O)N4CCOCC4)c2C)CC3)cc1`, 72%.
As for `O=c1[nH]c2ccc(S(=O)(=O)Nc3cc(Cl)ccc3O)cc2o1`, the figure is 86%.
On to `O=C(Nc1ccccc1C(F)(F)F)C1(S(=O)(=O)c2ccc(Cl)cc2)CC1`, for which the survival is 84% (active).
In the case of `CCCS(=O)(=O)c1ncc(Cl)c(C(=O)Nc2scc(-c3ccccc3)c2C(=O)OCC)n1`, the survival was 25% (active).
The same measure for `O=C(NCCn1cc(SCc2cccc(F)c2)c2ccccc21)c1cccc(C(F)(F)F)c1`: 35% (active); for `Cc1cc(C)c2oc(-c3cc(NC(=O)Cc4ccccc4)ccc3Cl)nc2c1`: 31% (active); for `Cc1cc(C)cc(NC(=O)c2sc3nc4n(c(=O)c3c2C)N=C(c2ccccc2)CS4)c1`: 69%.
The same measure for `Cc1ccc(Cl)cc1N1CCN(C(=O)Cn2cnc3onc(-c4ccc(F)cc4)c3c2=O)CC1`: 75%; for `COc1ccc(-c2nc3n(n2)C(c2ccccc2F)C(C(=O)Nc2cccnc2)=C(C)N3)cc1OC` (stereo not drawn): 81%.
Turning to `CCOC(=O)c1ccc(NC(=O)c2c(NCc3cccs3)sc3c2CCCCC3)cc1`, the survival was 104%.
Regarding `O=C(NCc1ccc(F)cc1)c1ccc2c(c1)N(Cc1c(F)cccc1Cl)C(=O)CS2`, the survival was 40% (active).
Turning to `Cc1cc(=O)[nH]c2nnc(SCC(=O)NC(C)(C)C)n12`, the survival is 77%.
The same measure for `CC(Sc1oc(-c2ccco2)nc1S(=O)(=O)c1ccc(Br)cc1)c1ccccc1` (stereo not drawn): 70%; for `Cc1nc2ccc(S(=O)(=O)CCC(=O)Nc3ccc(C)c(C)c3)cc2s1`: 107%; for `CNC(=O)C1CCC(Cn2c(=O)c3sccc3n(CC(=O)Nc3ccc(C)c(C)c3)c2=O)CC1` (stereo not drawn): 70%.
As to `O=C(CCCN1C(=O)C(c2ccccc2)Oc2cccnc21)Nc1ccccc1C(F)(F)F` (stereo not drawn), the survival is 100%.
As for `CCOC(=O)c1cnc2ccc(OCC)cc2c1Nc1ccc(OCc2ccccc2Cl)cc1`, the figure is 9% (active).
As to `COc1ccc(C2=CC(c3cccc(C)c3)n3nnnc3N2)cc1` (stereo not drawn), the survival is 84%.
`CCN(CC)c1ccc(-c2nc(-c3ccco3)no2)cc1[N+](=O)[O-]`: the survival was 47%.
As for `COc1ccccc1C(=O)Nc1nnc(S(=O)(=O)N2CCN(c3ccc(F)cc3)CC2)s1`, the figure is 50%.
Regarding `CCCCCOC(=O)CSc1nc2sc3c(c2c(=O)n1-c1ccccc1)CC(C)(CC)OC3` (stereo not drawn), the survival was 36% (active).
As for `Cc1cccc(NC(=O)C2CCCN(S(=O)(=O)c3ccc4c(c3)oc(=O)n4C)C2)c1C` (stereo not drawn), the figure is 83%; as for `Cc1oc2c(cc(NS(=O)(=O)c3ccc(Cl)cc3)c3ccccc32)c1C(=O)OCc1ccccc1`, 52%; as for `COc1ccc(-c2nnc(SCC(=O)N(C)C3CCCCC3)o2)cc1OC`, 86%.
